# PubChem BioAssay (Tox21)
# Where “and” joins values, the source holds several entries; their conditions need not be identical. Equal values may be shown once. Records with an inconclusive call do not appear. Entries that show only a call come without a potency. Some compounds were tested as several samples or in several runs, with calls that do not always agree. Calls of active or inactive are those of the source. Unless noted, calls come from the whole dose curve; as a rule, active = well fitted curve in the direction sought with a large enough effect in the repeat runs; inconclusive = weak or mixed curves; inactive = no such curve, though single readings can be large; an effect the other way counts as inactive or inconclusive.
# How the values were obtained:
# [1] = qHTS assay to identify small molecule agonists of the peroxisome proliferator-activated receptor delta (PPARd) signaling pathway - cell viability counter screen (AID 743211); conditions: PPARd-bla HEK293H viability, CellTiter-Glo luminescence, 17 h; series mostly up to 62.6 µM; note: nearly all actives have a fitted effect of over 55% in size; note: potency is the fitted concentration of half-maximal effect
# Outline: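 Viability was measured as CellTiter-Glo luminescence (30 min, room temperature) in the same wells as the beta-lactamase readout. GeneBLAzer PPARd UAS-bla HEK293H cells received compound after 5 h plating and were incubated 17 h at 37 C.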
# [2] = qHTS assay to identify small molecule antagonists of the peroxisome proliferator-activated receptor delta (PPARd) signaling pathway - cell viability counter screen (AID 743213); conditions: PPARd-bla HEK293H viability, CellTiter-Glo luminescence, 17 h; series mostly up to 62 µM; note: nearly all actives have a fitted effect of over 50% in size; note: potency is the fitted concentration of half-maximal effect
# Outline: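 In this counter screen, HEK293H cells carrying a UAS-beta-lactamase reporter are co-treated with test compounds and 300 nM L165041 (final) for 17 h at 37 C; cell viability is quantified by CellTiter-Glo luminescence.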
# [3] = biological target: Peroxisome proliferator-activated receptor delta (Homo sapiens) (UniProt Q03181); assay: qHTS assay to identify small molecule antagonists of the peroxisome proliferator-activated receptor delta (PPARd) signaling pathway (AID 743215; active = well fitted inhibition curve with a large enough effect in the signal ratio in the repeat runs, not every such curve was filed as active; the % refers to the signal ratio;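 note: cells stimulated with agonist L165041 at 300 nM final during compound exposure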; note: potency is the fitted concentration of half-maximal effect); conditions: HEK293H PPARd-UAS-bla, beta-lactamase FRET ratio, antagonist, 17 h; series mostly up to 62 µM
# Peroxisome proliferator-activated receptor delta (Homo sapiens), sequence (Q03181 whole entry, looked up): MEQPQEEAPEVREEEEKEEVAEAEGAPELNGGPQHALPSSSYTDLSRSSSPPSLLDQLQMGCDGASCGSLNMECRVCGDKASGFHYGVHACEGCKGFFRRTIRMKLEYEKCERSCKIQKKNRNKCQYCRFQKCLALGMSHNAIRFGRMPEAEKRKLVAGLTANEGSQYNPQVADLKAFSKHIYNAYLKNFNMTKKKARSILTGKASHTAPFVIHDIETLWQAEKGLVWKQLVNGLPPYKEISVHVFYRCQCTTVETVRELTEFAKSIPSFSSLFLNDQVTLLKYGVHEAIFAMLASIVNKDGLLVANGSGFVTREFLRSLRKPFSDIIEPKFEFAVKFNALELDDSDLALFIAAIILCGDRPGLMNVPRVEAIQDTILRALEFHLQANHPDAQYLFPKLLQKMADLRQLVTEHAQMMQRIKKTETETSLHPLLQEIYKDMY
# Outline: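 HEK293H GeneBLAzer PPARd UAS-bla reporter cells; cpd + L165041 300 nM final, 17 h 37 C; LiveBLAzer B/G FRET substrate 2 h RT; fluorescence intensity read-out. Antagonist mode.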
# [4] = biological target: Bile acid receptor (Homo sapiens) (UniProt Q96RI1); assay: qHTS assay to identify small molecule antagonists of the farnesoid-X-receptor (FXR) signaling pathway (AID 743217; active = well fitted inhibition curve with a large enough effect in the signal ratio in the repeat runs, not every such curve was filed as active; the % refers to the signal ratio); conditions: HEK293T FXR-UAS-bla, beta-lactamase ratio, CDCA-stimulated, 16 h; series mostly up to 62.6 µM
# Bile acid receptor (Homo sapiens), sequence (Q96RI1 whole entry, looked up): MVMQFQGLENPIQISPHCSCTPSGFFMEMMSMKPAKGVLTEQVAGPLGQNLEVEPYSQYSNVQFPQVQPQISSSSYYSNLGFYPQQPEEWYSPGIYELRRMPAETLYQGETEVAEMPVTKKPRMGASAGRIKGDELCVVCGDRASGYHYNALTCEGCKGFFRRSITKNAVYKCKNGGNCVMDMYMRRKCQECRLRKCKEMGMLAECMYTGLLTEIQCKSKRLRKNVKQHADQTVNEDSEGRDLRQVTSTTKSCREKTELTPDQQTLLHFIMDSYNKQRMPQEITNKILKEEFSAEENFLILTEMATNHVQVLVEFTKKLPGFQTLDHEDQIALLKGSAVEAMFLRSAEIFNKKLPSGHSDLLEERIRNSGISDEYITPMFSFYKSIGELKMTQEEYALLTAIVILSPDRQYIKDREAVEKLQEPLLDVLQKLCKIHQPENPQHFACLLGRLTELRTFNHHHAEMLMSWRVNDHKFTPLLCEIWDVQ
# Outline: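 Read-out: beta-lactamase FRET fluorescence (LiveBLAzer B/G substrate, 2 h, room temperature) in GeneBLAzer FXR-UAS-bla HEK 293T cells. Compounds were co-dosed with 50 uM chenodeoxycholic acid (final) and incubated 16 h at 37 °C.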
# [5] = qHTS assay to identify small molecule agonists of the farnesoid-X-receptor (FXR) signaling pathway - cell viability counter screen (AID 743218); conditions: FXR-bla HEK293T viability, CellTiter-Glo luminescence, 16 h; series mostly up to 62.6 µM; note: nearly all actives have a fitted effect of over 45% in size; note: potency is the fitted concentration of half-maximal effect
# Outline: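 Luminescence from CellTiter-Glo, read after 30 min at RT, reports viability of GeneBLAzer FXR-UAS-bla HEK 293T cells treated 16 h with compounds in the wells used for the beta-lactamase reporter.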
# [6] = biological target: Bile acid receptor (Homo sapiens) (UniProt Q96RI1); assay: qHTS assay to identify small molecule agonists of the farnesoid-X-receptor (FXR) signaling pathway (AID 743220; active = well fitted activation curve with a large enough effect in the signal ratio in the repeat runs, not every such curve was filed as active; the % refers to the signal ratio); conditions: HEK293T FXR-UAS-bla, beta-lactamase FRET ratio, 16 h; series mostly up to 62.6 µM
# Outline: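 FXR-UAS-bla HEK 293T cells carrying a UAS-driven beta-lactamase reporter were plated for 5 h at 37C/5% CO2, then exposed to DMSO-dissolved Tox21 10K compounds for 16 h at 37C. A LiveBLAzer B/G FRET substrate was loaded for 2 h at room temperature before fluorescence reading.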
# [7] = qHTS assay to identify small molecule antagonists of the farnesoid-X-receptor (FXR) signaling pathway - cell viability counter screen (AID 743221; active = well fitted cell-killing curve with a large enough effect in the repeat runs, not every such curve was filed as active; note: nearly all actives have a fitted effect of over 50% in size; note: potency is the fitted concentration of half-maximal effect); conditions: FXR-bla HEK293T viability, CellTiter-Glo luminescence, 16 h; series mostly up to 62.6 µM
# Outline: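 Cytotoxicity counter screen run in the FXR-bla reporter wells: HEK 293T cells exposed to compound with 50 uM (final) chenodeoxycholic acid for 16 h, 37 C, then viability measured by CellTiter-Glo luminescence after 30 min, room temperature.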
# [8] = biological target: Vitamin D3 receptor (Homo sapiens) (UniProt P11473); assay: qHTS assay to identify small molecule agonists of the vitamin D receptor (VDR) signaling pathway (AID 743222; calls by dose curve); conditions: HEK293T VDR-UAS-bla, beta-lactamase FRET ratio, 16 h; series mostly up to 63.5 µM
# Vitamin D3 receptor (Homo sapiens), sequence (P11473 whole entry, looked up): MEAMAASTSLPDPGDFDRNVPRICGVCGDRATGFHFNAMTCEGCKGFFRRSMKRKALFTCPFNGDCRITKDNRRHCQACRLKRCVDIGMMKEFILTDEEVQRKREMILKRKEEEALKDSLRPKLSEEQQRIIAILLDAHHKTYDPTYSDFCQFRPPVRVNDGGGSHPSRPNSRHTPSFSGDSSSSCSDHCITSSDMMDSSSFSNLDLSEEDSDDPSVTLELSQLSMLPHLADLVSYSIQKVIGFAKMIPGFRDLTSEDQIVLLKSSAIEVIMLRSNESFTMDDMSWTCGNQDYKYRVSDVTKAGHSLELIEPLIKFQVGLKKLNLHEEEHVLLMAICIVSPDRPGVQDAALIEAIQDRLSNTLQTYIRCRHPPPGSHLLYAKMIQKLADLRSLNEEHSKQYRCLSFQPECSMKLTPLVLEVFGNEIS
# Outline: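 Beta-lactamase reporter readout (LiveBLAzer B/G FRET, 2 h RT) in VDR-bla cells after 16 h compound treatment at 37C, 5% CO2; cells pre-incubated 4 h before pin transfer of DMSO solutions.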
# [9] = qHTS assay to identify small molecule agonists of the vitamin D receptor (VDR) signaling pathway - cell viability counter screen (AID 743224); conditions: VDR-bla HEK293T viability, CellTiter-Glo luminescence, 16 h; series mostly up to 62.6 µM; note: nearly all actives have a fitted effect of over 50% in size; note: potency is the fitted concentration of half-maximal effect
# Outline: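 Cytotoxicity counter screen: VDR-bla cells, 16 h compound exposure at 37C, 5% CO2; CellTiter-Glo luminescence, 30 min RT, same wells as bla read.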
# [10] = qHTS assay to identify small molecule antagonists of the vitamin D receptor (VDR) signaling pathway - cell viability counter screen (AID 743225); conditions: VDR-bla HEK293T viability, CellTiter-Glo luminescence, 16 h; series mostly up to 61 µM; note: nearly all actives have a fitted effect of over 50% in size; note: potency is the fitted concentration of half-maximal effect
# Outline: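 Cytotoxicity counter screen read by CellTiter-Glo luminescence (30 min, room temperature) in the same wells as the VDR-bla antagonist readout. HEK 293T VDR-UAS-bla cells had 16 h at 37C with compound and 3 nM (final) 1-alpha,25-dihydroxyvitamin D3, then 2 h with FRET substrate.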
# [11] = qHTS assay to identify small molecule agonists of the NFkB signaling pathway (AID 1159509; active = well fitted curve in the direction sought with a large enough effect in the signal ratio in the repeat runs, not every such curve was filed as active; the % refers to the signal ratio); conditions: NFkB-bla ME-180 cells, beta-lactamase FRET ratio, 5 h; series mostly up to 61 µM
# Outline: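 Readout: FRET fluorescence, 405 nm excitation, 460/530 nm emission; beta-lactamase expression disrupts FRET. Cells: ME-180 stably carrying NF-kB-driven bla reporter. Compound exposure 5 hr, 37 C, 5% CO2.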
# [12] = qHTS assay to identify small molecule agonists of the endoplasmic reticulum stress response signaling pathway (AID 1159516; active = well fitted activation curve with a large enough effect in the signal ratio in the repeat runs, not every such curve was filed as active; the % refers to the signal ratio); conditions: ESRE-bla HeLa, ER stress beta-lactamase reporter, 5 h; series mostly up to 61 µM
# Outline: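 HeLa ESRE-bla reporter line; cpd 5 h, 37 C/5% CO2; LiveBLAzer B/G FRET substrate 2 h RT; ex 405, em 460/530 nm.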
# [13] = qHTS assay to identify small molecule agonists of the endoplasmic reticulum stress response signaling pathway - cell viability counter screen (AID 1159517; calls by dose curve; note: nearly all actives have a fitted effect of over 50% in size; note: potency is the fitted concentration of half-maximal effect); conditions: ESRE-bla HeLa viability, CellTiter-Glo luminescence, 5 h; series mostly up to 61 µM
# Outline: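 Cytotoxicity of test compounds toward ESRE-bla HeLa cells was assessed after 5 hr exposure. The luminescent CellTiter-Glo signal was measured 30 min after reagent addition.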
# [14] = qHTS assay to identify small molecule antagonists of the retinoid-related orphan receptor gamma (ROR-gamma) signaling pathway - cell viability counter screen (AID 1159520); conditions: Tet-on RORgamma CHO cells viability, ATP luminescence, 16 h; series mostly up to 92.4 µM; note: nearly all actives have a fitted effect of over 50% in size; note: potency is the fitted concentration of half-maximal effect
# Outline: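 Tet-on ROR gamma CHO cells (1,000/well) were plated 4 hr, given compounds in DMSO for 2 hr at 37 C, then induced with 1 uM final doxycycline for 16 hr. Viability was read as ATP by CellTiter-Glo luminescence after 30 min.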
# [15] = qHTS assay to identify small molecule agonists of the AP-1 signaling pathway - cell viability counter screen (AID 1159525; calls by dose curve; note: nearly all actives have a fitted effect of over 55% in size); conditions: ME-180 AP-1-bla cells viability, ATP luminescence, 5 h; series mostly up to 76.8 µM
# Outline: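 Each titration point was normalised to DMSO and tetra n-octyl ammonium bromide controls. The read was Cell Titer Glo luminescence after 30 min at RT, following 5 h compound exposure of ME-180 AP-1-bla cells at 37 °C.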
# [16] = qHTS assay to identify small molecule agonists of the AP-1 signaling pathway (AID 1159526; calls by dose curve); conditions: ME-180 (cervical carcinoma) AP-1-bla reporter, beta-lactamase FRET ratio, 5 h; series mostly up to 76.8 µM
# [17] = biological target: Nuclear receptor ROR-gamma (Homo sapiens) (UniProt P51449); assay: qHTS assay to identify small molecule antagonists of the retinoid-related orphan receptor gamma (ROR-gamma) signaling pathway (AID 1159521; note: nearly all actives have a fitted effect of over 50% in size; note: potency is the fitted concentration of half-maximal effect); conditions: Tet-on RORgamma CHO cells, RORE-luciferase, 16 h; series mostly up to 92.4 µM
# Outline: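 Antagonist read-out: drop in luminescence (ONE-Glo) from an RORE-LUC reporter in CHO cells with doxycycline-inducible ROR-gamma; 2 hr compound pretreatment, 1 uM doxycycline, 16 hr incubation at 37 C.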
# [18] = biological target: Peroxisome proliferator-activated receptor delta (Homo sapiens) (UniProt Q03181); assay: qHTS assay to identify small molecule agonists of the peroxisome proliferator-activated receptor delta (PPARd) signaling pathway (AID 743212; calls by dose curve); conditions: HEK293H PPARd-UAS-bla, beta-lactamase FRET ratio, 17 h; series mostly up to 62.6 µM
# Outline: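 Beta-lactamase reporter read by fluorescence (LiveBLAzer B/G FRET, 2 h, room temperature). Test agents, in DMSO, incubated at 37 C with PPARd-bla HEK293H cells.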
# [19] = biological target: Vitamin D3 receptor (Homo sapiens) (UniProt P11473); assay: qHTS assay to identify small molecule antagonists of the vitamin D receptor (VDR) signaling pathway (AID 743223; active = well fitted inhibition curve with a large enough effect in the signal ratio in the repeat runs, not every such curve was filed as active; the % refers to the signal ratio); conditions: VDR-UAS-bla HEK293T, beta-lactamase FRET ratio, 16 h; series mostly up to 61 µM
# Outline: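 Antagonist mode: compound added to VDR-bla cells alongside agonist 1alpha,25-dihydroxyvitamin D3 (3 nM final), incubation 16 h at 37C. Read-out is LiveBLAzer FRET fluorescence, 2 h at room temperature.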
SMILES,Potency [1],Potency [2],Potency [3],Potency [4],Potency [5],outcome [6],Potency [7],outcome [8],Potency [9],Potency [10],outcome [11],outcome [12],Potency [13],Potency [14],Potency [15],outcome [16],Potency [17],Potency [18],outcome [19]
CNC(=O)Oc1cccc2c1OC(C)(C)O2,inactive,inactive,inactive,inactive,inactive,inactive,inactive,inactive,inactive,inactive,inactive,inactive,inactive,inactive,inactive,inactive,,,
O=[N+]([O-])c1ccc(O)c([N+](=O)[O-])c1,inactive,,,,,,,,inactive,,inactive,inactive,inactive,inactive,inactive,inactive,17.3 µM (active) and 17.2 µM (active),,
CCc1cccc(CC)c1N(COC)C(=O)CCl,,inactive,,inactive,inactive,inactive,inactive,inactive,inactive,inactive,inactive,,inactive,inactive,inactive,inactive,,inactive,inactive
COc1ccc(C=O)cc1,,inactive,inactive,,inactive,,inactive,inactive,inactive,inactive,inactive,inactive,inactive,inactive,,inactive,inactive,inactive,inactive
CCOCN(C(=O)CCl)c1c(C)cccc1CC,,inactive,,,,,inactive,inactive,inactive,inactive,inactive,,inactive,inactive,inactive,inactive,45.9 µM (active) and 27.3 µM (active),,inactive
CCCCCc1cc(O)cc(O)c1,,inactive,,inactive,inactive,inactive,inactive,inactive,inactive,,inactive,inactive,inactive,inactive,,,inactive,inactive,inactive
C=CC(=O)OCCO,inactive,inactive,inactive,,inactive,,inactive,inactive,inactive,inactive,inactive,inactive,inactive,inactive,,inactive,inactive,inactive,inactive
N[C@@H](Cc1ccc(N(CCCl)CCCl)cc1)C(=O)O,inactive,inactive,inactive,inactive,inactive,inactive,inactive,,inactive,inactive,inactive,inactive,inactive,16.8 µM (active),,inactive,11.7 µM (active) and 13.3 µM (active),inactive,
CCN(CC)C(=O)/C(Cl)=C(\C)OP(=O)(OC)OC,inactive,inactive,inactive,,inactive,,inactive,inactive,inactive,inactive,inactive,inactive,inactive,inactive,,inactive,inactive,inactive,inactive
CC(C)NC(C)C,inactive,inactive,inactive,,inactive,,inactive,inactive,inactive,inactive,inactive,inactive,inactive,inactive,,inactive,inactive,inactive,inactive
CCC(C)(C)c1ccc(O)cc1,49.5 µM (active) and inactive,inactive,,inactive,inactive,inactive,inactive,inactive,inactive,inactive,inactive,inactive,inactive,inactive,,inactive,inactive,,inactive
O=C(Nc1ccc(Br)cc1)c1cc(Br)cc(Br)c1O,6.14 µM (active) and 2.45 µM (active) and 8.41 µM (active),1.55 µM (active),6.89 µM (active),,3.45 µM (active) and 1.55 µM (active) and 7.5 µM (active),,9.74 µM (active) and 2.45 µM (active) and 13.3 µM (active),inactive,1.73 µM (active) and 2.19 µM (active) and 8.41 µM (active),1.95 µM (active),inactive,,8.68 µM (active) and 1.95 µM (active) and 5.35 µM (active),27.2 µM (active) and 17.2 µM (active),inactive,inactive,13.6 µM (active) and 10.9 µM (active),inactive,inactive
O=c1oc2ccccc2c(O)c1C(CC(O)c1ccc(-c2ccc(Br)cc2)cc1)c1ccccc1 (stereo not given),,inactive,,inactive,inactive,,inactive,,inactive,,inactive,,,inactive,inactive,,57.9 µM (active),,
CNC(=O)N(C)c1nnc(C(C)(C)C)s1,,inactive,inactive,,inactive,,inactive,inactive,inactive,inactive,inactive,inactive,inactive,inactive,inactive,inactive,inactive,inactive,inactive
O=S(=O)(Oc1ccc(Cl)cc1)c1ccc(Cl)cc1,,inactive,inactive,,inactive,,inactive,inactive,inactive,inactive,inactive,inactive,inactive,inactive,inactive,inactive,inactive,inactive,inactive
Nc1cccnc1,,inactive,inactive,inactive,inactive,inactive,inactive,inactive,inactive,inactive,inactive,inactive,inactive,inactive,inactive,inactive,inactive,inactive,
O=[N+]([O-])c1c(Cl)c(Cl)c(Cl)c(Cl)c1Cl,inactive,inactive,inactive,,inactive,,inactive,inactive,inactive,inactive,inactive,inactive,inactive,inactive,,inactive,inactive,inactive,inactive
S=C1NCCN1,,inactive,,,inactive,,inactive,inactive,inactive,inactive,inactive,inactive,inactive,inactive,,inactive,inactive,,inactive
O=Cc1ccco1,inactive,inactive,inactive,,inactive,,inactive,inactive,inactive,inactive,inactive,inactive,inactive,inactive,,inactive,inactive,inactive,inactive
